PubChem BioAssay AID777 (Sanford-Burnham Center for Chemical Genomics, 2007)
In all, about 96,000 compounds went through this assay and about 19,000 (20%) were called active. Only a sample is shown. A number with no mark means an inactive call.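 Rule for the calls: active = blocking of liver enzyme CYP2C9 beyond about 50% at 5 µM (limit read from the data); inactive = the rest.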

Each compound was assayed against Cytochrome P450 2C9 (Homo sapiens) (UniProt P11712) (assay: blockers of cytochrome P450 2C9 activity – biochemical, luminescence, ADME assay, primary screen (AID 777)). Settings: CYP2C9 Supersomes, luciferin-H conversion, at 5 µM, stronger effect = higher value.
Cytochrome P450 2C9 (Homo sapiens), sequence (P11712 whole entry, looked up): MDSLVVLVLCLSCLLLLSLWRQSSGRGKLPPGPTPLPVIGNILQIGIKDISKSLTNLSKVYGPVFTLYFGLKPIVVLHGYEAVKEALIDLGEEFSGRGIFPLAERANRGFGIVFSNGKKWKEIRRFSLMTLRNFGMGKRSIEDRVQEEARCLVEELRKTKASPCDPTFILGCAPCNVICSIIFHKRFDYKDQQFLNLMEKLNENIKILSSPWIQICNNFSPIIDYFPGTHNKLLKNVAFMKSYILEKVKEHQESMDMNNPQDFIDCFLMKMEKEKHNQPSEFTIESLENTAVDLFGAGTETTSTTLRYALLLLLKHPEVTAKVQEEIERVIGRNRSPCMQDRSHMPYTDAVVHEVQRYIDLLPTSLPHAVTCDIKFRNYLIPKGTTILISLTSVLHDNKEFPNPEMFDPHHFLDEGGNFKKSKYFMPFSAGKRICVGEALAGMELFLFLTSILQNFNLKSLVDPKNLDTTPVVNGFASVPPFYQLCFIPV

| SMILES | inhibition |
| --- | --- |
| CCC(C)(C)n1nnnc1C(c1cccs1)N1CCN(Cc2ccccc2)CC1 (configuration not stated) | 43.4% |
| COc1ccc(Nc2oc(-c3ccccc3Cl)nc2C#N)cc1 | 47% |
| O=C(/C=C/c1ccco1)Nc1cccc(-c2nc3ccccc3[nH]2)c1 | 81.3% (active) |
| Cc1nnc(SCC(=O)Nn2cnnc2)s1 | 29.8% |
| C=CCNc1nc(C)nc(OC)n1 | -13.4% |
| COc1ccc(S(=O)(=O)N2CCCCC2)cc1Br | -115% |
| Cc1onc(-c2ccccc2Cl)c1C(=O)NCCn1ccc2ccccc21 | 54.6% (active) |
| CCOC(=O)c1c(C)c(C(=O)NCCc2ccc(S(N)(=O)=O)cc2)c(C)n1CC | 16.4% |
| O=C(NC1CCCCC1)N1CCc2[nH]c3ccccc3c2C1 | 27.9% |
| ONC(=Nc1ccc(Cl)cc1)c1ccccc1Cl | 40.4% |
| CC(C)Cc1ccc(S(=O)(=O)N2CCN(C(=O)c3ccco3)CC2)cc1 | 17% |
| O=C(CSc1nnc(-c2ccncc2)n1C1CCCCC1)Nc1ccccc1 | 38.6% |
| O=C(CCCCn1c(=O)[nH]c2ccccc2c1=O)NCc1ccc2c(c1)OCO2 | 69% (active) |
| O=C(COC(=O)CCC(=O)c1cccs1)NCc1ccco1 | 2.9% |
| O=C(OCc1cn(-c2ccc(Cl)c(Cl)c2)nn1)c1ccccc1Cl | -32.3% |
| CCCC1CC(C)(C(=O)Cn2[nH]c(=O)ccc2=O)OC1=O (configuration not stated) | -20.1% |
| CCOc1ccccc1-n1c(SCC(=O)N2CCCC2)nnc1-c1ccoc1C | 8.8% |
| O=C(Nc1nccs1)c1cc(S(=O)(=O)N2CCOCC2)c(Cl)cc1Cl | 15.1% |
| CCOc1ccc(N=C2SC(C(=O)O)CC(=O)N2C)cc1 (configuration not stated) | -4.3% |
| Cc1ccc(-n2c(C)cc(/C=N/Nc3ccc([N+](=O)[O-])cn3)c2C)c(C)c1 | 13.3% |
| CCNc1nc(NCC)nc(N(C)n2cnnc2)n1 | 15.7% |

| SMILES | inhibition |
| --- | --- |
| Cc1cc(C)c2c(n1)nn1c(-n3ccnc3)cc(C)nc21 | -4.3% |
| COc1cccc(OCC(O)CN2CCN(CCO)CC2)c1 (configuration not stated) | -2.9% |
| O=C(COc1ccc(/C=N/NS(=O)(=O)c2ccccc2)cc1)NCCc1ccccc1 | 5.3% |
| Cc1noc(/C=C/c2ccco2)c1S(=O)(=O)N1CCC(C(=O)N2CCc3ccccc32)CC1 | 76.9% (active) |
| COC(=O)C(C)N(C#N)c1nc(C)nc(C)n1 (configuration not stated) | -136% |
| CCCN1C(=O)C(NC(C)=O)c2cc(OC)ccc21 (configuration not stated) | -5.4% |
| CCOC(=O)c1ccc(COC(=O)CCc2nc(-c3ccccc3)c(-c3ccccc3)o2)cc1 | 85.6% (active) |
| COc1cc(C(=O)Nc2oc(-c3ccccc3)c(-c3ccccc3)c2C#N)cc(OC)c1OC | 43.6% |
| CCCCC(=O)N1CC2(C)CN(C(=O)CCCC)CC(C)(C1)C2=O | -4% |
| Cc1ccc(-c2cc(C(=O)N/N=C/C=C/c3ccco3)c3ccccc3n2)cc1C | 34% |
| CCC(C)NC(=O)c1c(N)n(/N=C/c2cccs2)c2nc3ccccc3nc12 (configuration not stated) | 17.2% |
| Cc1ccc(OCCCC(=O)Nc2ccc(N3CCOCC3)cc2)cc1 | 15.2% |
| CC1CCCN(C(C(=O)Nc2ccc(C(C)C)cc2)c2ccc3c(c2)OCO3)C1 (configuration not stated) | 16.7% |
| N#Cc1c2c(c(N3CCN(CCO)CC3)n3c1nc1ccccc13)CCCC2 | 58.2% (active) |
| O=c1[nH]c(-c2cccs2)nc2ccccc12 | 3.1% |
| O=C(Nc1sc2c(c1-c1nc3ccccc3[nH]1)CCCC2)C1CC1 | 40.5% |
| O=C(Nc1ccccc1)c1ccccc1NC(=O)C(F)(F)F | 74.8% (active) |
| Cc1ccc(O)c(CNc2nc3ccccc3n2C)c1 | 21.9% |
| COC(=O)CN1C(=O)C(O)=C(C(C)=O)C1c1ccc([N+](=O)[O-])cc1 (configuration not stated) | 3.5% |
| CC(=O)NC1CC2CCCC(C1)N2CC(=O)Nc1ccccc1 (configuration not stated) | 50.7% (active) |
| COc1cccc(NC(=O)C2CCCN2C(=O)OCc2ccccc2)c1 (configuration not stated) | 15.8% |

| SMILES | inhibition |
| --- | --- |
| Cc1cc(Cl)ccc1N1C(=O)CC(SCCC(=O)O)C1=O (configuration not stated) | 35.2% |
| CCC(=O)Nc1ccccc1N1CCN(S(C)(=O)=O)CC1 | -0.9% |
| CCCS(=O)(=O)N1CCC(C(=O)NCCCN(C)Cc2ccccc2)CC1 | 20.7% |
| CC(=O)c1cccc(NC(=O)C2CCCN2S(=O)(=O)c2cccc3nsnc23)c1 (configuration not stated) | 92.8% (active) |
| COc1ccc(-n2nc3c(c2NC(=O)Cc2cccc(C)c2)CS(=O)C3)cc1 (configuration not stated) | -1.9% |
| CC1CN(Cc2nc3c(c(=O)n(C)c(=O)n3C)n2Cc2cccc(Cl)c2)CC(C)O1 (configuration not stated) | 28% |
| CCOC(=O)N1CCN(S(=O)(=O)c2ccc(C(=O)Nc3ccc(F)cc3F)cc2)CC1 | 18.7% |
| Cc1ccc(-c2nnc(-n3nnc4ccccc43)c3ccccc23)cc1 | 8.4% |
| Cc1ccc(C(=O)N2CCN(C3CCCCC3)CC2)s1 | 25.8% |
| CCOC(=O)N1CCN(c2c(NCCCN3CCCC(C)C3)c(=O)c2=O)CC1 (configuration not stated) | 18.1% |
| COc1ccccc1N(C(=O)Cn1nnc2ccccc21)C(C(=O)NCc1ccco1)c1ccc(C)o1 (configuration not stated) | 70.3% (active) |
| CCOC(=O)C1=C(CC)Nc2ccccc2N=C1NC(=O)c1cccc(S(=O)(=O)N2CCCC2)c1 | 90.2% (active) |
| Cc1ccc(-n2c(SCC(=O)Nc3ccc4c(c3)OCO4)nnc2-c2ccccn2)cc1 | 43% |
| CCCN1Cc2cccc(C(=O)Nc3ccc(S(=O)(=O)N4CCCCCC4)cc3)c2C1=O | 38% |
| CCC(C)Sc1nc2c(c(=O)[nH]c(=O)n2C)n1CC(O)COc1cccc2ccccc12 (configuration not stated) | 24% |
| CCCc1cc(=O)[nH]c(SCc2ccc(C#N)cc2)n1 | 60.3% (active) |
| COc1ccc(N2CCN(C(=O)CSc3nnc4ncccn34)CC2)cc1 | 18.5% |
| COc1ccc(-c2csc(N3CCN(Cc4ccc5c(c4)OCO5)CC3)n2)cc1 | -14.4% |
| Cc1nnc(SCCCn2c(N3CCCCC3)nc3c2c(=O)[nH]c(=O)n3C)s1 | 59.5% (active) |
| CC1(C)Cc2c(sc3nc4n(c(=N)c23)CCCCC4)CO1 | 3.2% |
